Screening data: PubChem, several laboratories
Compounds with a hit are over-represented: about 32% of the library has one in this group of screens.
CYP2C19 act: increases human CYP2C19 enzyme activity. P33261. 96,000 tested, under 10 active. recombinant CYP2C19, luciferin-H EGE luminescence; stronger effect = higher value; 0 = fully inhibited enzyme, 1 = untreated enzyme. activation factor at 5 µM;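 active = activation factor of at least 2 at 5 µM in the primary screen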
CYP2C9 activ: CYP2C9 (human) activation; P11712; recombinant CYP2C9, luciferin-H conversion, luminescence; stronger effect = higher value; factor 1 = untreated enzyme, 0 = blocked; activation factor at 5 µM; 1.4% of 96,000 active; AID 1024;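 active = activation factor of 2 or more for CYP2C9 at a 5 µM dose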
Target sequence (P11712 whole entry, looked up): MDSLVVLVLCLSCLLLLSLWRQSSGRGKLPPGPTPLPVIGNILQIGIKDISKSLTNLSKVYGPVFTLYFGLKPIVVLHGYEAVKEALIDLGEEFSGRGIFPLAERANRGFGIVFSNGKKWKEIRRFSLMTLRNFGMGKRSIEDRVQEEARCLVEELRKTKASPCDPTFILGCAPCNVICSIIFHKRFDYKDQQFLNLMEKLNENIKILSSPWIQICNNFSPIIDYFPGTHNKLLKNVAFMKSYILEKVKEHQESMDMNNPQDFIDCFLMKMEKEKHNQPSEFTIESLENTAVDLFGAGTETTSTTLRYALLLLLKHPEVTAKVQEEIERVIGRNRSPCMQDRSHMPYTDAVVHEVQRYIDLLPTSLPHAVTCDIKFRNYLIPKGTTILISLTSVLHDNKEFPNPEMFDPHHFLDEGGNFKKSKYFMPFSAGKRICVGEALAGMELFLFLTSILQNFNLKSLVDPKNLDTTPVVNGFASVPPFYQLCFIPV
PostGolgi ctrl: yeast control strain growth, post-Golgi counter-screen | 5% of 98,000 active | efflux-deficient yeast background strain, growth absorbance A615, 16 h | inhibition, % at 10 µM
CYP2C9 inh: blocks human cytochrome P450 2C9; CYP2C9 Supersomes, luciferin-H conversion, luminescence; inhibition, % at 5 µM; 20% of 96,000 active;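 active = blocking of liver enzyme CYP2C9 beyond about 50% at 5 µM, limit read from the data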
PostGolgi yeast: growth inhibition of a yeast mutant, post-Golgi transport screen | inhibition, % at 10 µM | AID 739 | 0.9% of 98,000 active | post-Golgi transport phenotypic cell assay;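 note: yeast cells grown in 1536-well plates; yeast grown about 18 h at 30C before absorbance read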
CYP2C19 inh: inhibitors of human CYP2C19; P33261; CYP2C19 Supersomes, luciferin-H EGE luminescence, 30 min; inhibition, % at 5 µM; 21% of 96,000 active;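 active = CYP2C19 inhibition above a set limit at 5 µM in the primary screen, cut at about 50% in these data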
Of the large screens only hits and unclear results are named; the others gave an inactive call. Cut-off read from the data, not from the text of the source, unless noted: active = inhibition above about 30%; inactive = the rest.

O=c1[nH]c2cc3c(cc2cc1CN(CCO)S(=O)(=O)c1ccccc1Cl)OCCO3	CYP2C9 inh 77
CC(C)C(C)(C#N)NC(=O)CSc1nnc(C(F)(F)F)n1C (stereo not given)	none
CCCOC(=O)Nc1ccc(N2CCCCC2)cc1	none
Clc1ccc(C2=Nn3c(nnc3-c3cc(-c4ccccc4)n[nH]3)SC2)cc1	none
CC(NC(=O)Cn1c(=O)oc2cc(S(=O)(=O)N3CCCC3)ccc21)c1ccccc1 (stereo not given)	CYP2C9 inh 90
CCCn1c2ccccc2c2nc3ccccc3nc21	PostGolgi ctrl 40, CYP2C9 inh 69, CYP2C19 inh 54
Cc1ccc(C(=O)COC(=O)CNC(=O)COc2ccccc2C)cc1C	CYP2C9 activ 2.4
CN(C)C(CNC(=O)c1cccc(S(=O)(=O)N2CC3(C)CC2CC(C)(C)C3)c1)c1ccco1 (stereo not given)	CYP2C9 inh 73, CYP2C19 inh 75
COC(=O)c1ccc(C2C(C(=O)OC(C)C)=C(C)N=C3SCCC(=O)N32)cc1 (stereo not given)	none (no result: PostGolgi ctrl, PostGolgi yeast)
CCOC(=O)C1=C(C)NC(C)=C(C(=O)OCC)C1C(=O)OCC(=O)N1CCC(C)CC1	none
Cn1ccnc1SCc1ccc([N+](=O)[O-])cc1	CYP2C19 inh 55
C=CCn1c(SCC(=O)c2cccs2)nc2sc(CC)cc2c1=O	none
Cc1ccc(NC(=O)c2ccc(CSc3nnc(-c4ccncc4)n3C)cc2)c(C)c1	CYP2C9 inh 66
COc1ccc2ccccc2c1/C=N/O	none
Cc1oc(-c2ccc(Cl)cc2)nc1CN1CCC(C(=O)NCc2ccco2)CC1	none
COc1ccc(/C=C2/C(=O)N(CC3CCCO3)C(=S)N2C)c(OC)c1 (stereo not given)	CYP2C9 inh 90.4, CYP2C19 inh 63.9
COc1ccc(OC)c(CNc2ccc(F)c(Cl)c2)c1	CYP2C9 inh 58
COC(=O)CSc1nc(C2CC2)cc(C(F)(F)F)c1C#N	CYP2C19 inh 65.5
COc1ccc(C(=O)c2ccc(Br)cc2)cc1	none (no result: CYP2C19 act, CYP2C9 activ, CYP2C9 inh, CYP2C19 inh)
O=c1c2ccccc2nc(N2CCN(c3ccccc3)CC2)n1Cc1ccccc1	CYP2C9 inh 71
COc1ccc(C(=O)/C=C/c2ccc(OC)c(COc3ccc(F)cc3)c2)cc1	CYP2C9 inh 52.2
CCc1nc(SCC(=O)Nc2ccnc3ccccc23)n[nH]1	none
COc1ccc(Cc2nnc(SCc3nc4ccccc4c(=O)[nH]3)n2C)cc1	CYP2C9 inh 61.8
Cc1ccc2c(c1)nnn2C1CCN(CC(=O)NCCc2nc3ccccc3[nH]2)CC1	none
CC1(C)NC(=O)N(CC(O)CN2CCCCC2)C1=O (stereo not given)	none
CC(C)CC1C(C#N)=C(N)Oc2n[nH]c(-c3cccs3)c21 (stereo not given)	CYP2C19 inh 67.0
COc1ccc(OCc2nnc(SCC(=O)NCc3ccco3)o2)cc1	CYP2C9 inh 71.8
Cc1ccc(S(=O)(=O)N2CCCC2C(=O)O)cc1 (stereo not given)	none
CCOc1cc(C(=O)Nc2cc(=O)n(C)c(=O)n2C)cc(OCC)c1OCC	none
CC(C)(Oc1ccc(Cl)cc1)C(=O)Nc1ccc2oc(-c3ccncc3)nc2c1	none
CCOC(=O)NC(Nc1cc(C)ccn1)(C(F)(F)F)C(F)(F)F	CYP2C19 inh 54
CCOC(=O)c1c(-c2ccccc2)csc1NC(=O)CSc1nnnn1C	PostGolgi ctrl 38, CYP2C9 inh 80
CCc1c(C(=O)Nc2ncn(Cc3cccc(C)c3)n2)csc1C	none (no result: CYP2C19 act, CYP2C9 activ, CYP2C9 inh, CYP2C19 inh)
CCOC(=O)N1CCN(c2c(NCc3ccc(Cl)cc3)c(=O)c2=O)CC1	CYP2C9 inh 64.3
CCCn1nnc(NC(=S)NC(=O)CC)n1	CYP2C19 inh 71
C=CCn1c(COc2ccc(Cl)cc2)nnc1SCC(=O)NCC(=O)OCC	none
Cc1ccc(C(=O)c2cc3ccccc3o2)cc1	none
CCN(CCNC(=O)C1CCN(S(=O)(=O)c2cccc3nsnc23)CC1)c1ccccc1	none
CN(C)S(=O)(=O)c1ccc(NC(=O)N2CCN(c3ccccc3Cl)CC2)cc1	none
O=C(NCCN1CCN(c2ccccc2)CC1)c1ccc(NC(=O)C2CCCO2)cc1 (stereo not given)	CYP2C19 inh 52
CCN(CC)c1ccc(NC(=O)c2ccc(Br)o2)c(C)c1	CYP2C9 activ 2.4
CCc1ccc(C2CC(c3ccccc3)n3ncnc3N2)cc1 (stereo not given)	CYP2C19 inh 88
COC(=O)C1=C(C)N(C)C(C)=C(C(=O)OC)C1c1ccccn1	CYP2C9 inh 82.1
CCCCN(CC)CCNc1c(NC2CCN(C(=O)OCC)CC2)c(=O)c1=O	PostGolgi ctrl 36, CYP2C9 inh 66
CC(C)(C)NC(=O)C(c1ccco1)N(C(=O)c1csnn1)c1ccccc1 (stereo not given)	none
